PP1 inh = counter-screen for PP5 inhibitors: inhibitors of human PP1-alpha; P62136; purified PP1alpha, OMFP fluorescence; inhibition, % at 6.7 µM; hit rate 0.9% among 320,000;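 active means inhibition above the mean inhibition of all tested compounds plus 3 SD, computed separately for each screening campaign, cut at about 15% in these data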
HIF activator = HIF pathway transcriptional activation. U2OS HRE-luciferase reporter, luminescence; normalized: DMSO 0%, desferrioxamine 100%. activation, % at 7.5 µM (by protocol). hit rate 0.32% among 300,000. AID 1910;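 active means mean activation of at least 10% of the iron chelator positive control signal, with at least half of replicates also reaching 10%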
STK33 kinase inh = blocks human STK33 kinase activity. hit rate 0.073% among 320,000. AID 2661. Q9BYT3. inhibition, % at 10 µM. purified STK33, MBP phosphorylation, ADP-Glo luminescence;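 active means inhibition at or above 25%, using the most active replicate where run in duplicate; inactive means inhibition below 25%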
PP5 inh = PP5 (human) phosphatase inhibition; AID 1987; inhibition, % at 6.7 µM; hit rate 0.18% among 320,000; purified PP5c, OMFP substrate fluorescence; P53041;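 active means inhibition above the campaign's mean inhibition across all tested compounds plus 3 SD, cut at about 9.5% in these data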;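 further: 0% = DMSO only and 100% = 100 µM cantharidin control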
Target sequence (P53041 whole entry, looked up): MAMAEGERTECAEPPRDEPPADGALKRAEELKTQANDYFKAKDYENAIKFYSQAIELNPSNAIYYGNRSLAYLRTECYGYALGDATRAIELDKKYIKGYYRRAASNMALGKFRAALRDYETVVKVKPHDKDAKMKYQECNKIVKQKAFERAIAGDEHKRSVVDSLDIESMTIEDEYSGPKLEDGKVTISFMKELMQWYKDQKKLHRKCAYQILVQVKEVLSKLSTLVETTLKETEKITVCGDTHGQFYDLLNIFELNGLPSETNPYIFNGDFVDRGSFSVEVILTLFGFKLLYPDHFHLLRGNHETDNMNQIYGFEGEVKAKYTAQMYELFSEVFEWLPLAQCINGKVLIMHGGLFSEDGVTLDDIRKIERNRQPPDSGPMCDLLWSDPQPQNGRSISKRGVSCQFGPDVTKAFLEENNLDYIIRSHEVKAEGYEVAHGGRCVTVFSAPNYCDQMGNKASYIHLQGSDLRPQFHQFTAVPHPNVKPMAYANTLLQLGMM
Dyrk1A ADPGlo = inhibitors of rat Dyrk1A kinase | Q63470 | hit rate 0.43% among 310,000 | inhibition, % at 12.5 µM | ADP-Glo luminescence, NFATc1 peptide; in the data active means inhibition above about 50%;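 further: plate controls were vehicle with enzyme for no effect and no enzyme for full effect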
PP1 confirm = human PP1 phosphatase inhibition, confirmation | purified PP1alpha, OMFP substrate fluorescence | inhibition, % at 6.7 µM | hit rate 52% among 1,900 | shares compounds with PP1 inh;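 active means mean PP1 inhibition above a set limit taken from the earlier primary screen, cut at about 15% in these data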
PP5 counter = counter-screen for PP1 inhibitors: human PP5 phosphatase inhibition; shares compounds with PP1 inh; purified PP5c, OMFP fluorescence; inhibition, % at 6.7 µM; hit rate 4% among 1,900; AID 2360;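 active means mean PP5 inhibition over triplicate wells above about 9.5% taken from the earlier PP1 screen, limit read from the data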
Numbers without * were called inactive; / = no result shown. Compounds with a hit are over-represented: about 1.5% of the library has one in this group of screens.

SMILES	PP1 inh	HIF activator	STK33 kinase inh	PP5 inh	Dyrk1A ADPGlo	PP1 confirm	PP5 counter
CCCCNC(=O)C(c1ccc(OCC(=O)OC)c(C(=O)OC)c1)N(CCOC)C(=O)CCCCCN1C(=O)NC(c2ccc(-c3ccccc3)cc2)C(C(=O)OCc2ccccc2)=C1C (stereo not drawn)	34.7*	-3.5	-0.3	4.6	/	35.1*	3.7
O=c1[nH]n2c(=O)c3c([nH]c2c1N=Nc1cccc(Cl)c1)CCCC3	36.5*	-0.1	1.4	2.1	6.4	26.1*	-0.2
Cc1ccc(C)c(CSc2ccc3nnc(-c4ccccn4)n3n2)c1	22.2*	-0.3	-1.8	0.0	4.4	12.5	-4.0
C/C(=N\NC(=O)c1cc(-c2cccc(OC(C)C)c2)nc2ccccc12)c1cccnc1	/	0.4	-1.0	/	-7.8	/	/
Cc1ccc(NC2CCCN(C(=O)CCN3CCCCO3)C2)cc1C (stereo not drawn)	-2.5	0.1	-0.7	1.9	-5.7	/	/
COc1cccc(-c2noc(-c3ccc(Br)o3)n2)c1	-6.5	/	-1.9	-0.7	/	/	/
Cc1sc2nc(COC(=O)c3cccc(S(=O)(=O)N(C)c4ccccc4)c3)[nH]c(=O)c2c1C	20.9*	0.0	0.6	0.2	-5.6	25.4*	-2.4
N#CCN1C(=O)C2CCCN2c2ccc(S(=O)(=O)N3CCOCC3)cc21 (stereo not drawn)	0.1	-0.2	-0.8	2.5	-4.7	/	/
Cc1ccc(-n2nc3c(c2NC(=O)/C=C\c2ccc4c(c2)OCO4)CSC3)cc1	19.6*	-0.3	0.0	3.7	-5.8	12.6	-1.6
N#Cc1ccc(-c2ccco2)nc1SCC(=O)c1ccc(Cl)cc1	26.2*	0.0	-0.8	0.7	3.5	6.8	-3.1
COC(=O)c1ccccc1NC(=O)CCn1c(=O)oc2ccccc21	1.7	0.7	-2.9	-0.2	4.7	/	/
O=C(COc1ccc(F)cc1)Nc1nc(-c2ccccn2)cs1	26.7*	-0.4	0.4	4.9	7.1	34.7*	-3.0
O=C1C(=O)c2ccc(-c3ccccc3)cc2-c2ccccc21	-0.2	-7.3	-0.7	2.8	6.1	/	/
CN1C(=O)S/C(=C/c2cccnc2)C1=O	0.8	1.1	-0.4	1.2	14.3	/	/
O=S(=O)(Cc1cc(NCc2ccccc2)nc(-c2ccccn2)n1)c1ccccc1	39.4*	-1.1	5.2	1.3	-1.4	46.3*	-0.3
O=C(NNS(=O)(=O)c1ccccc1)c1csc(-c2cccnc2)n1	-4.5	-0.2	2.6	-2.1	34.1	/	/
COc1cccc(N=Nc2c(N)[nH][nH]c2=O)c1	0.1	1.1	2.4	-0.9	-0.4	/	/
Cc1ccc(S(=O)(=O)N2CCOCC2)cc1C(=O)Nc1ccc(S(=O)(=O)Nc2nccs2)cc1	29.8*	/	-0.8	-0.4	1.9	-0.2	-2.6
CN1CCN(C(c2ccc(Cl)cc2)c2cc(Cl)c3cccnc3c2O)CC1 (stereo not drawn)	22.0*	4.8	-1.4	2.4	0.6	-2.6	0.8
O=C(N/N=C/c1ccccc1O)c1cccc2ccccc12	/	8.5	3.1	/	3.1	/	/
NC(=O)CC(NC(=O)c1ccc(Br)cc1)c1ccc(N2CCN(c3ccc(F)cc3)CC2)c([N+](=O)[O-])c1 (stereo not drawn)	21.2*	-0.4	2.6	-2.8	1.2	13.6	0.3
CC(c1ccccc1)N(NC(=O)C(O)(c1ccccc1)c1ccccc1)C(=O)c1ccccc1 (stereo not drawn)	10.9	-0.4	/	-1.4	/	/	/
CCC(C)(C)C1CCC(NC(=O)c2ccc(S(=O)(=O)N3CCOCC3)cc2)CC1 (stereo not drawn)	-0.2	/	0.1	1.9	-3.8	/	/
C#CCOCCOCCOCCNc1nc(N2CCN(C(=O)CCCCCCCCCCNC(=O)[C@@H](CCSC)n3cc(CCO)nn3)CC2)nc(N2CCN(C(=O)CCCCCCCCCCNC(=O)[C@H](CCC(=O)O)n3cc(CCCCCN)nn3)CC2)n1	17.9*	/	-1.9	2.9	-0.6	36.9*	4.0

From PubChem
